Hit rate of the full screen: of about 39,000 compounds, about 1,500 (3.8%) were called active. This excerpt belongs to a sample that is enriched for actives.

This assay concerns HSkMC (human skeletal muscle cells). The assay is described as follows: cytotoxicity call (relative viability < 0.9). Conditions: 10 µM.
`C[C@@H]1CN([C@@H](C)CO)C(=O)c2cc(NS(=O)(=O)c3cccs3)ccc2O[C@@H](C)CCCCO[C@@H]1CN(C)C(=O)Nc1ccccc1`: the cytotoxicity call was “inactive”. For `C[C@@H]1CN([C@@H](C)CO)C(=O)c2cccc(NC(=O)c3ccc(-c4nccs4)cc3)c2O[C@@H]1CN(C)Cc1ccc(C(=O)O)cc1` the value was “inactive”; for `C[C@H](CO)N1C[C@H](C)[C@H](CN(C)Cc2ccc(-c3ccccc3)cc2)Oc2ccc(NS(=O)(=O)c3ccc(Cl)cc3)cc2CC1=O`, “inactive”. The entry for `CO[C@H]1CN(C)C(=O)c2cc(NS(C)(=O)=O)ccc2OC[C@@H](C)N(C(=O)c2ccc3c(c2)OCO3)C[C@@H]1C` is “inactive”.

For the molecule `Nc1nc(Cl)nc2c1ncn2[C@@H]1O[C@H](CO)[C@@H](O)[C@H]1O`, the cytotoxicity call is “inactive”. Turning to `C[C@H]1CCCCO[C@@H](CN(C)Cc2ccccc2)[C@@H](C)CN([C@@H](C)CO)C(=O)c2cc(NC(=O)Nc3ccc(F)cc3)ccc2O1`, the cytotoxicity call was “active”.

On to `Cc1ccc(S(=O)(=O)N(C)C[C@@H]2Oc3c(NS(=O)(=O)c4ccccc4)cccc3C(=O)N([C@@H](C)CO)C[C@H]2C)cc1`, for which the cytotoxicity call is “inactive”. Take `COc1ccc(S(=O)(=O)Nc2ccc3c(c2)C(=O)N([C@@H](C)CO)C[C@@H](C)[C@H](CN(C)Cc2ccc(-c4ccccc4)cc2)O3)cc1`: the cytotoxicity call is “active”.

Turning to `CN1C(=O)c2cc(NC(=O)C3CCOCC3)ccc2OC[C@@H]2O[C@H](CC(=O)NCc3ccccc3F)CC[C@@H]21`, the cytotoxicity call is “inactive”.

On to `C[C@@H]1CCCCO[C@@H](CN(C)S(=O)(=O)c2cn(C)cn2)[C@H](C)CN([C@@H](C)CO)C(=O)c2cc(NS(=O)(=O)c3ccc(F)cc3)ccc2O1`, for which the cytotoxicity call is “inactive”. The entry for `C[C@H](CO)N1C[C@H](C)[C@@H](CN(C)C(=O)Nc2cccc3ccccc23)Oc2ccc(NC(=O)Nc3cccc4ccccc34)cc2C1=O` is “inactive”; for `C[C@@H]1CN([C@H](C)CO)C(=O)c2cc(NC(=O)Nc3ccc(F)cc3)ccc2O[C@H]1CN(C)Cc1ccc(C(F)(F)F)cc1` it is “active”. Take `C[C@@H]1CN([C@H](C)CO)C(=O)Cc2cc(NS(=O)(=O)c3ccc(Cl)cc3)ccc2O[C@H]1CN(C)Cc1ccc(C(=O)Nc2ccccc2N)cc1`: the cytotoxicity call is “inactive”. For the molecule `C[C@@H]1CCCCO[C@@H](CN(C)Cc2ccc(Cl)c(Cl)c2)[C@H](C)CN([C@@H](C)CO)C(=O)c2cc(NS(=O)(=O)c3ccccc3)ccc2O1`, the cytotoxicity call was “active”. In the case of `COC(=O)Cn1c(=N)n(C)c2ccccc21`, the cytotoxicity call was “inactive”.

In the case of `C[C@@H]1CN([C@H](C)CO)S(=O)(=O)c2ccc(C#CC3(O)CCCC3)cc2O[C@H]1CN(C)C(=O)c1ccncc1`, the cytotoxicity call was “inactive”. Turning to `NCc1ccc(-n2cccn2)cc1`, the cytotoxicity call is “inactive”.

Consider `C[C@H]1CN([C@@H](C)CO)C(=O)c2cccc(NC(=O)C3CCOCC3)c2O[C@H]1CN(C)Cc1ccccc1`, for which the cytotoxicity call is “inactive”. The entry for `CC(=O)N1Cc2cc(C(=O)NCc3cccc(F)c3)nc(-c3cccc(C4=CCCCC4)c3)c2[C@@H]1CCO` is “inactive”; for `C[C@@H]1CN([C@@H](C)CO)C(=O)c2cc(NC(=O)Nc3ccc(C(F)(F)F)cc3)ccc2O[C@@H](C)CCCCO[C@@H]1CN(C)S(=O)(=O)c1cccs1` it is “inactive”. Regarding `C[C@@H]1CN([C@H](C)CO)C(=O)c2cc(NC(=O)Nc3cccc4ccccc34)ccc2O[C@@H]1CN(C)Cc1ccc(Oc2ccccc2)cc1`, the cytotoxicity call was “inactive”. As to `COc1ccc(S(=O)(=O)N2C[C@H](O)COC[C@H]3O[C@H](CC(=O)NCCCN4CCOCC4)CC[C@@H]32)cc1`, the cytotoxicity call is “inactive”. `C[C@@H]1CCCCO[C@@H](CN(C)CC2CC2)[C@H](C)CN([C@H](C)CO)C(=O)c2cc(NC(=O)Nc3cccc4ccccc34)ccc2O1`: the cytotoxicity call is “inactive”. For `CC(C)=CCc1c(O)cc2oc(C)cc(=O)c2c1O` the value was “inactive”; for `C[C@@H]1CN([C@@H](C)CO)C(=O)c2ccccc2-c2ccccc2CO[C@@H]1CN(C)Cc1ccccc1C(F)(F)F`, “inactive”. `COc1ccc(S(=O)(=O)Nc2ccc3c(c2)C(=O)N([C@H](C)CO)C[C@H](C)[C@H](CN(C)Cc2ccc(-c4ccccc4)cc2)O3)cc1`: the cytotoxicity call was “inactive”. For `C[C@H]1CN([C@@H](C)CO)C(=O)c2ccccc2-c2ccccc2CO[C@H]1CN(C)Cc1ccc(Oc2ccccc2)cc1`, the cytotoxicity call is “inactive”. With `C[C@H](CO)N1C[C@H](C)[C@H](CN(C)C(=O)Nc2ccc(C(F)(F)F)cc2)OCCCC[C@H](C)Oc2ccc(NS(=O)(=O)c3ccccc3)cc2C1=O`, the cytotoxicity call is “inactive”. As to `C[C@H](CO)N1C[C@H](C)[C@H](CN(C)Cc2ccc(Cl)c(Cl)c2)Oc2ccc(NS(=O)(=O)c3ccc(Cl)cc3)cc2C1=O`, the cytotoxicity call is “active”. Take `COc1ccc(NC(=O)Nc2ccc3c(c2)C(=O)N([C@H](C)CO)C[C@H](C)[C@@H](CN(C)Cc2ccc(C(F)(F)F)cc2)O3)cc1`: the cytotoxicity call was “inactive”. Consider `C[C@@H]1CN([C@H](C)CO)C(=O)Cc2cc(NS(=O)(=O)c3ccccc3)ccc2O[C@@H]1CN(C)Cc1ccc2c(c1)OCO2`, for which the cytotoxicity call is “inactive”. As for `C[C@H]1CN([C@@H](C)CO)C(=O)Cc2cc(NC(=O)Nc3ccc(C(F)(F)F)cc3)ccc2O[C@@H]1CN(C)S(=O)(=O)c1ccc(Cl)cc1`, the cytotoxicity call was “inactive”.

On to `C[C@H]1CN([C@@H](C)CO)C(=O)c2cc(NC(=O)Nc3cccc4ccccc34)ccc2O[C@H]1CN(C)Cc1ccc(-c2ccccc2)cc1`, for which the cytotoxicity call was “inactive”. On to `C=C1c2cccc(O)c2C(=O)C2=C(O)[C@]3(O)C(O)=C(C(N)=O)C(=O)[C@@H](N(C)C)[C@@H]3[C@@H](O)[C@H]12`, for which the cytotoxicity call was “inactive”. As for `COc1ccc(NC(=O)Nc2ccc3c(c2)CC(=O)N([C@@H](C)CO)C[C@H](C)[C@H](CN(C)Cc2ccc(Cl)c(Cl)c2)O3)cc1`, the cytotoxicity call is “active”. For `Cc1ccc(S(=O)(=O)NC2=NCN(CCN3CCOCC3)CN2)cc1` the value was “inactive”; for `C[C@@H]1CN([C@@H](C)CO)C(=O)Cc2cc(NC(=O)Nc3ccc(C(F)(F)F)cc3)ccc2O[C@H]1CN(C)Cc1ccc(Oc2ccccc2)cc1`, “active”. As for `C[C@H]1CN([C@@H](C)CO)C(=O)Cc2cc(NS(=O)(=O)c3cccs3)ccc2O[C@@H]1CN(C)Cc1ccc(Cl)c(Cl)c1`, the cytotoxicity call was “inactive”. Turning to `C[C@H]1CN([C@@H](C)CO)C(=O)c2cc(NC(=O)CCCCCC(=O)Nc3ccccc3N)ccc2O[C@H]1CN(C)Cc1ccc(-c2ccccc2)cc1`, the cytotoxicity call is “inactive”. Consider `C[C@@H]1CCCCO[C@@H](CN(C)C(=O)NC2CCCCC2)[C@H](C)CN([C@@H](C)CO)C(=O)c2cc(NS(=O)(=O)c3ccc(F)cc3)ccc2O1`, for which the cytotoxicity call was “inactive”. Take `C[C@@H]1CCCCO[C@@H](CN(C)C(=O)Nc2ccc(C(F)(F)F)cc2)[C@@H](C)CN([C@H](C)CO)C(=O)c2cc(NC(=O)Cc3ccccc3)ccc2O1`: the cytotoxicity call is “inactive”. With `CC(=O)O.Cc1c(-c2ccc(O)cc2)n(Cc2ccc(OCCN3CCCCCC3)cc2)c2ccc(O)cc12`, the cytotoxicity call is “inactive”.

For the molecule `Cc1noc(C)c1NC(=O)N(C)C[C@H]1Oc2c(NC(=O)C3CCOCC3)cccc2C(=O)N([C@H](C)CO)C[C@H]1C`, the cytotoxicity call was “inactive”.

On to `C[C@@H]1CCCCO[C@H](CN(C)Cc2ccccc2)[C@@H](C)CN([C@H](C)CO)C(=O)c2cc(NC(=O)Nc3cccc4ccccc34)ccc2O1`, for which the cytotoxicity call was “inactive”.

With `C[C@@H]1CN([C@H](C)CO)C(=O)Cc2cc(NC(=O)Nc3ccc(C(F)(F)F)cc3)ccc2O[C@H]1CN(C)CC1CCCCC1`, the cytotoxicity call is “active”.

Regarding `C[C@@H]1CCCCO[C@@H](CN(C)C(=O)C2CCCCC2)[C@@H](C)CN([C@@H](C)CO)C(=O)c2cc(NC(=O)Nc3ccc4c(c3)OCO4)ccc2O1`, the cytotoxicity call is “inactive”.

On to `Cc1ccc(S(=O)(=O)Nc2ccc3c(c2)C(=O)N([C@H](C)CO)C[C@H](C)[C@@H](CN(C)Cc2ccc(C(F)(F)F)cc2)OCCCC[C@@H](C)O3)cc1`, for which the cytotoxicity call is “inactive”.
